Assay outcomes: PubChem BioAssay, Sanford-Burnham Center for Chemical Genomics
An excerpt weighted towards active compounds, which were near 4% of everything screened.
TROY signal inh: blocks TROY-dependent signaling in reporter cells | Q293 LMP1-TROYcd NF-kB luciferase reporter, 4 h | inhibition, % at 10 µM | 0.98% of 360,000 active;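 active means compounds whose plate-normalised and pattern-corrected inhibition of the luciferase reporter signal at the single screening dose is 50% or more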
HIF-2a inh: inhibitors of HIF-2a; 786-0 RCC cells HIF-2a reporter, luciferase luminescence, overnight; inhibition, % at 18.8 µM; 0.72% of 360,000 active; AID 624352;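 active means inhibition of the luminescence signal of 40% or more relative to plate controls, in a single-dose primary screen at 18.75 µM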
Peg3 promoter: reduces Peg3 promoter-driven luciferase expression in HeLa; HeLa PEG-Prom luciferase reporter, luminescence, overnight; inhibition, % at 20 µM; 1.7% of 360,000 active; AID 588405;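 active means inhibition of at least 50% at 20 µM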
TWEAK-Fn14 inh: TWEAK-Fn14 signaling inhibition; TWEAK-stimulated Fn14 reporter cells, luciferase luminescence, 8 h; inhibition, % at 10 µM; 2% of 360,000 active; AID 1159606; in the data active means inhibition above about 50%
KKLEB tox: CF airway cell cytotoxicity counter-screen; KKLEB CF airway cells viability, ATPlite luminescence, overnight; active compounds read low; cells stimulated with P. aeruginosa culture filtrate; activity change (cytotoxicity), % at 5 µM; 0.36% of 360,000 active; AID 602141;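 active means corrected activity change at or below -50% at 5 µM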
CF NFkB inh: inhibitors of cystic fibrosis induced NF-kB; 0.86% of 360,000 active; KKLEB NF-kB-GFP reporter, PAF-induced, GFP fluorescence overnight; inhibition, % at 5 µM;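 active means at least 50% inhibition at 5 µM, scaled per plate between neutral and stimulator controls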;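 further: PAF is a Pseudomonas aeruginosa culture filtrate used as stimulus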
Large screens that a line does not name were inactive.

CCCOc1ccccc1N/C(=N/c1nc(C)cc(C)n1)NC(=O)COc1ccc(OC)cc1	TWEAK-Fn14 inh 53
Cc1ccc(NC(=O)C2CCN(C(=O)c3ccccc3C)CC2)cc1	none
COc1cccc(-c2sc3ccc(OC)cc3c2-c2ccc(OCCN3CCOCC3)cc2)c1	none
C=CCNc1ncnc2ccccc12	TROY signal inh 50.0
Cn1c(CCNC(=O)OC(C)(C)C)n[nH]c1=S	none
Cc1ccc(C(=O)Nc2ccc(S(=O)(=O)N3CCN(C)CC3)cc2)o1	none
COc1cc(OC)cc(-c2nc3ccccc3c(=O)n2OC(=O)c2ccccc2C)c1	Peg3 promoter 53
O=C(CSc1nnc(-c2ccccc2)n1-c1ccc(Cl)cc1)N/N=C/c1ccccc1C(=O)O	none
COc1ccccc1-c1c(C)oc2c(CN3CCN(CCO)CC3)c(O)ccc2c1=O	TWEAK-Fn14 inh 86 (no result: TROY signal inh)
O=c1nc(N/N=C/C=C/c2ccccc2)cn[nH]1	TWEAK-Fn14 inh 70.0
COc1ccc(NC(=S)N/C(=N/CS(=O)(=O)c2ccccc2)c2ccccc2)cc1	TWEAK-Fn14 inh 52
O=C1CCCN1CC(O)CS(=O)(=O)Cc1ccc(Cl)cc1Cl (configuration not stated)	none
COc1cc(CNC(=O)Nc2nc(C(N)c3ccccc3)cs2)cc(OC)c1OC (configuration not stated)	none
CC1=NN(S(=O)(=O)c2ccc(Cl)cc2Cl)C(=O)c2ccccc2O1	TWEAK-Fn14 inh 68
CCOc1ccc(OCC(=O)N(CCC2=CCCCC2)c2c(N)n(Cc3ccccc3)c(=O)[nH]c2=O)cc1	Peg3 promoter 82.7, KKLEB tox -61.5, CF NFkB inh 71.8
COc1ccc(C(=O)/C=C2\C(=O)Nc3ccc(Br)cc32)cc1	Peg3 promoter 76.3
CN1CCN(c2ccccc2NC(=O)c2cccs2)CC1	none
COc1ccccc1CN1C[C@@H]2C[C@@H](c3ccc(Cl)cc3)N3CCC[C@@]23C1=O	none
Cc1cc(Cl)nc(-c2ccccc2)n1	none
CSC1=C(C#N)C(c2ccccc2Cl)C2=C(N1)c1ccccc1C2=O (configuration not stated)	none
NC(CO)C12CC3CC(CC(C3)C1)C2 (configuration not stated)	none
O=C(c1ccco1)N1CCN(c2ncnc3scc(-c4cccs4)c23)CC1	Peg3 promoter 53
COc1ccc2c(c1)/C(=C/c1cc(OC)c(OC)c(OC)c1)C(=O)N2	TWEAK-Fn14 inh 56.9
Cc1ccc(C(=O)Nc2ccc3c(c2)OCCO3)c(Cl)c1	TWEAK-Fn14 inh 90
COc1cccc(CNCCc2c[nH]c3ccccc23)c1OCc1ccccc1	Peg3 promoter 105
O=C(O/N=C(/c1ccccc1)c1ccncc1)c1ccc(F)cc1	none
COc1ccc(-c2cnc(C(O)c3ccccc3)[nH]2)cc1 (configuration not stated)	TROY signal inh 50.8
CC(C)c1ccccc1-n1c(SCC(=O)N2CCc3ccccc3C2)nc2ccccc2c1=O	TROY signal inh 54
COc1ccc(C(=O)c2sc(Nc3ccccc3)nc2N)cc1OC	Peg3 promoter 78, TWEAK-Fn14 inh 54
Cc1cccc(/C=C2\Sc3ccc(C(=O)N4CCC(C)CC4)cc3N(C)C2=O)c1	none
Cc1cccc(C)c1NC(=O)COc1ccc2c(C)c(Cc3ccccc3)c(=O)oc2c1C	Peg3 promoter 73
Cc1cc(O)c2c(-c3ccccc3)cc(=O)oc2c1	none
COc1cc(/C=C(/C#N)C(=O)NCCc2c[nH]c3ccccc23)ccc1OCc1ccccc1F	Peg3 promoter 89.4
O=C(Nc1nnc(-c2ccc3c(c2)CCCC3)o1)c1ccc(Cl)cc1Cl	none
CCN(CCNC(=O)c1cccc(N2CCCC2=O)c1)c1ccccc1	TROY signal inh 70, TWEAK-Fn14 inh 52
COc1ccc(NC(=O)c2cccc3c(-c4cnn(C)c4)coc23)cc1	none
COc1ccc(N2CCN(CCCn3c(=S)[nH]c4ccccc4c3=O)CC2)cc1	none
COc1ccc(N2CCCn3c2nc2c3c(=O)n(CCN3CCOCC3)c(=O)n2C)cc1	none
